This is an account of results in PubChem BioAssay AID1259422 (The Scripps Research Institute Molecular Screening Center, 2018).

The whole screen tested about 640,000 compounds, of which about 9,300 (1.5%) were called active. This is one part of a sample in which actives are shown more often than they occur. A number with no mark means an inactive call. Cut-off read from the data, not from the text of the source: active = inhibition above about 32%; inactive = the rest.

The nature of the assay: TEAD-YAP interaction inhibition, primary screen, TEAD-YAP interaction inhibitor project, luminescence, HEK-TIYL cells (AID 1259422).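 Note: 0% = median of test compound wells and 100% = reference inhibitor wells.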 The conditions noted are these: TEAD-Gal4/YAP UAS-luciferase luminescence, at 9.12 µM, active compounds read high.
`CCOC(=O)c1c(NC(=O)/C=C/C(=O)O)sc(C)c1C`: the inhibition (commonly the change of the read-out against control, counted positive when it falls) is 28.1%.

In the case of `CN(C)c1ccc(-c2nc3ccc(C(=O)O)cc3s2)cc1`, the inhibition is 96.5% (active). The value for `CCOC(=O)c1ccc2c(c1)C(=O)N(c1ccc3ccccc3c1)C2=O` was -2.85%; that for `Cc1cc(C)cc(C(=O)NCC(=O)OCC(=O)NC(N)=O)c1` was 1.58%; that for `Cc1ccc(/C=N/NC(=O)c2ccc(Cl)cc2O)o1` was -20.5%. On to `CCc1nc(SCC(=O)Nc2nc(C)c(C)s2)c2ccccc2n1`, for which the inhibition was 5.48%. On to `Cc1ncc(-c2ccncn2)c(-c2ccc(C(F)(F)F)nc2)n1`, for which the inhibition is 6.09%. Regarding `CCC/C=N/NC(=O)c1ccc(C)cc1C`, the inhibition was -15.2%.

On to `CCN1/C(=C/c2ccc3cc(C)ccc3[n+]2CC)Sc2ccc(-c3ccccc3)cc21`, for which the inhibition is 88.8% (active).

For the molecule `Cc1ccc(C2=CC(c3ccccc3F)n3nnnc3N2)cc1` (stereo not given), the inhibition is -31.7%. In the case of `Cc1nnc(SCC(=O)c2ccc3c(c2)OCCO3)o1`, the inhibition is -48.4%. Turning to `OCc1cccc(-c2cnn3c(NCc4cccs4)ccnc23)c1`, the inhibition is 102% (active). For `O=C(CN1CCOCC1)NCC1(c2ccccc2)CCCC1`, the inhibition is 4.7%. `c1ccc(Nc2nccc(Nc3ccc(N4CCOCC4)cc3)n2)cc1`: the inhibition is 16.2%. The same measure for `O=C(Cc1ccccc1)Nc1c(C(=O)N2CCCCCC2)cnn1-c1ccccc1`: -25.7%; for `CCOc1ccccc1OCC(=O)OCc1ccccc1`: 2.74%. The same measure for `COC(CNc1cc(-c2cccc(C(F)(F)F)c2)nc(-c2ccncc2)n1)OC`: 14.2%; for `COc1ccc(C2/C(=C(\O)c3ccc(C)cc3)C(=O)C(=O)N2c2c(C)n(C)n(-c3ccccc3)c2=O)cc1` (stereo not given): -7.88%. In the case of `Cc1ccc(C(=O)NCCNc2ccc([N+](=O)[O-])cc2)cc1`, the inhibition is 1.76%.

For `Nc1nonc1-c1nc2ccccc2n1CC(=O)N/N=C\c1cccc(F)c1`, the inhibition was 10.8%. Turning to `CC(=O)Nc1ccc(Nc2cc(C)nc(NCc3ccc4c(c3)OCO4)n2)cc1`, the inhibition was 31.4%. The value for `Ic1ccc2ncnc(NCCc3ccccc3)c2c1` was 32.8% (active).

In the case of `COc1cc(Nc2nc(-c3ccc(OC)c(OC)c3)nc3ccccc23)cc(OC)c1`, the inhibition is 43% (active). The same measure for `CN(C)c1cc(F)cc(-c2ccnc(Nc3ccc(-n4cnc(N5CCOCC5)n4)cc3)n2)c1`: -6.66%. As to `O=C1c2cc(O)ccc2-c2ccc(O)cc21`, the inhibition is -8.01%. In the case of `COc1ccc(S(=O)(=O)/N=C2/C=C(Nc3ccc(O)cc3)C(=O)c3ccccc32)cc1`, the inhibition was 99.3% (active). As for `CCOC(=O)c1ccc2nc(C34CC5CC(CC(C5)C3)C4)ccc2c1`, the inhibition is 46.2% (active). The value for `CN(c1nc(N)ncc1[N+](=O)[O-])C1CCCCC1` was 33.8% (active); that for `Oc1ccccc1-c1nc2cnccn2c1NCc1ccccc1` was -6.9%; that for `COC(=O)CNC(=O)CC1C(=O)NCCN1Cc1ccc(F)cc1` (stereo not given) was -2%.

Turning to `CCn1c(=O)cc(SCC(=O)Nc2nc(C)cs2)c2ccccc21`, the inhibition was -2.9%. On to `Cc1cc(C)n(-c2nc(Nc3ccc(OC(F)(F)F)cc3)nc(-n3nc(C)cc3C)n2)n1`, for which the inhibition was -10.5%. The value for `Cc1ccc(S(=O)(=O)CCc2nnc(NC(=O)c3ccc([N+](=O)[O-])cc3)s2)cc1` was -5.17%; that for `CC1CCCC/C1=N/NC(=O)CNc1ccc(Cl)cc1Br` (stereo not given) was 3.05%. The same measure for `O=C(/C=C/c1ccccn1)c1ccc2c(c1)OCO2`: -21.2%; for `CCc1ccc(CC(=O)N2CC(=O)Nc3ccccc32)cc1`: 49.8% (active).

Regarding `CC(C)C(O)c1ccc2c(c1)CN(Cc1cccc(OCCO)c1)CCO2` (stereo not given), the inhibition was 1.92%. Regarding `CCOc1cc(C2C=C(c3cccc([N+](=O)[O-])c3)Nc3ncnn32)ccc1OC(F)F` (stereo not given), the inhibition was -5.43%. The value for `COc1ccc(-n2ncc3c(Nc4ccc(F)c(Cl)c4)ncnc32)cc1` was 13.3%. The same measure for `Cc1cccc(N2CCN(C(=O)Cn3ncc4c(=O)oc5ccccc5c43)CC2)c1C`: 63% (active); for `O=C(Nc1nc2c(s1)CN(Cc1ccccc1)CC2)c1cc(Cl)ccc1Cl`: -2.92%. Take `COc1ccc(Cl)cc1Nc1c(-c2ccc3c(c2)OCC(=O)N3)c(=O)c1=O`: the inhibition is 2.85%. Take `Cc1ccc(-c2cncc(-c3cc(NCc4ccco4)nc(C)n3)c2)cc1`: the inhibition was -4.33%. As for `CNC(=O)c1ccccc1Nc1cc(NC(=O)C2(c3ccccc3)CC2)ncc1C(F)(F)F`, the inhibition is -1.5%. In the case of `COCCOC(=O)c1c(C)oc2ccc(NS(=O)(=O)c3ccc(Cl)cc3)cc12`, the inhibition was -2.27%. On to `CCOc1ccc(NC(=O)c2ccc(F)c(S(=O)(=O)NCCc3ccccc3)c2)cc1`, for which the inhibition is 20.5%. The value for `COC(=O)c1cc(C(=O)N2CC(C)CC(C)C2)cc([N+](=O)[O-])c1` (stereo not given) was 1.59%; that for `COc1ccc(-c2nc3sc(-c4ccc(OC)cc4)nc3s2)cc1` was -1.58%. The same measure for `CCC(CO)Nc1ccc2ncc(-c3ccccc3)n2n1` (stereo not given): 33.7% (active); for `CCCCNC(=O)C(=O)NCC1COc2ccccc2O1` (stereo not given): -0.58%. As to `CCS(=O)(=O)N1CCN(c2cccc(Cl)c2)CC1`, the inhibition was 4.72%. The same measure for `CC1(C2CCN(C(=O)c3ccc(N4CCCCC4)cc3)CC2)NC(=O)NC1=O` (stereo not given): -7.9%. The same measure for `COc1ccc(/C=C/C(=O)NCCOc2ccc(Cl)cc2)cc1OC`: -6.87%; for `CN1CCN(c2ccc(-c3nc4ccc(C(=O)NCc5ccccc5)cc4s3)cc2)CC1`: 3.92%; for `Cc1cc(NC(=O)c2c(F)cccc2Cl)ccc1N1CCCCC1=O`: -2.91%. As for `N=C1c2ccccc2CN1NC(=O)c1ccccc1-n1cccc1`, the inhibition is 11.5%. As for `CN1CCN(NC(=O)c2cc3c(s2)CCCCC3)CC1`, the inhibition was 12.5%. Regarding `COc1cc(CN2CCN(c3ccccc3OC)CC2)cc(OC)c1`, the inhibition was 4.91%. The value for `CCOC(=O)c1[nH]ncc1CN1CCCC(N(C)CCc2ccccc2)C1` (stereo not given) was -7.42%; that for `Cc1ccc(-c2ncn(-c3ccc(Nc4nccc(-c5cc(C#N)cc(N6CCCC(O)C6)c5)n4)cc3)n2)cn1` (stereo not given) was -6.62%; that for `CCOC(=O)C1=C(C)NC2=C(C(=O)c3ccccc32)C1c1cc(Br)c(OC)c(OC)c1` (stereo not given) was 57.2% (active). As to `COc1ccc(Nc2ncnc3c2cnn3-c2ccc(OC)cc2)cc1`, the inhibition is -19.6%. The value for `O=C(Cc1ccccc1)NC(c1ccc(Cl)cc1)c1ccc2cccnc2c1O` (stereo not given) was 82.5% (active); that for `O=C(O)CCNCCC(=O)c1ccccc1` was -12.1%; that for `Cc1nn(CC(=O)NCc2ccccn2)c(=O)c2ccccc12` was -1.32%.

Consider `c1cncc(CNc2nccc(Nc3ccc(N4CCOCC4)cc3)n2)c1`, for which the inhibition was 1.72%. Take `CN(C)CCNc1ccnc2c(-c3cccc(O)c3)cnn12`: the inhibition was 2.13%.

In the case of `O=C1c2ccccc2C(=O)N1CCC(=O)N1c2ccccc2Sc2ccccc21`, the inhibition is -5.51%. As for `O=C(Cc1ccsc1)N1CCC2(CC1)CC2C(=O)N1CCN(Cc2ccccc2)CC1` (stereo not given), the inhibition was 7.69%.

`c1ccc(Oc2ccc(Nc3nc(Nc4ccccn4)nc4c3ncn4-c3ccsc3)cc2)cc1`: the inhibition was 2.53%.

For `CN(C)c1cccc(Nc2nc(NCCN3CCOCC3)c3ncn(-c4ccccc4)c3n2)c1`, the inhibition is 3.8%. Take `Cc1ccccc1-n1c(SCC#N)nc2c(sc(=S)n2-c2ccccc2C)c1=O`: the inhibition was -17.8%.

In the case of `CCOc1ccc(Cc2c(Cl)nc(SC)nc2N(CC)CC)cc1`, the inhibition was 2.33%. The same measure for `CCCn1c(-c2ccc(S(=O)(=O)N(C)C)cc2)csc1=Nc1ccccc1`: 35.3% (active); for `Cc1nc(Oc2cc3sc(C)nc3c3sccc23)c2c3c(sc2n1)CCCC3`: 4.62%. Consider `CC(C)(C)C(=O)Nc1scc(-c2ccc(Br)cc2)c1C(=O)O`, for which the inhibition was 38.7% (active). Consider `O=C1C2CC=CCC2C(=O)N1c1ccc(N2C(=O)C3CC=CCC3C2=O)c(Cl)c1` (stereo not given), for which the inhibition is 9.86%.

As to `CNC(=O)c1cc(F)ccc1Nc1cc(Nc2ccc(NC(C)=O)cn2)ncc1C(F)(F)F`, the inhibition was 84.8% (active). Regarding `CC(C)n1cnc2c(NCCc3ccc(O)cc3)nc(Nc3cccc(N(C)C)c3)nc21`, the inhibition is -1.31%. As to `CCOC(=O)N1CCN(C(=O)CN2N=C(c3ccc(OC)cc3)CCC2=O)CC1`, the inhibition is -0.51%. On to `Cc1ccc(C(=O)NCCNc2ccc([N+](=O)[O-])cc2Cl)cc1`, for which the inhibition is 34.1% (active). The same measure for `Cc1cc(Cl)c(S(=O)(=O)N2CCCc3ccccc32)cc1OCC(N)=O`: 4.13%; for `Cc1cccc(N2C(N)=C(C#N)C(c3ccc(F)cc3)C3=C2CC(C)(C)CC3=O)c1` (stereo not given): -0.79%. The same measure for `COc1ccc(NC(=S)NNS(=O)(=O)c2ccc(NC(C)=O)cc2)cc1`: 43.9% (active). The same measure for `CN(Cc1ccccc1)CC(O)COc1ccc(CNCCN2CCCCC2)cc1` (stereo not given): 3.88%. Regarding `COC(=O)c1ccc(C)c(NC(=O)Nc2cccc(Cl)c2)c1`, the inhibition is 7.6%. The value for `C=CCn1c(=S)[nH]c2sc(-c3ccccc3)cc2c1=O` was -58.7%; that for `Cc1ccc(OCC(=O)Nc2ccc(-c3nc4cc(C(C)C)ccc4o3)cc2)cc1` was 20.8%. The value for `N#Cc1ccc(C(=O)OCC(=O)Nc2ccc3c(c2)C(=O)c2ccccc2C3=O)cc1` was -21.3%. The same measure for `CCOc1ccc(NS(=O)(=O)c2ccc(Cl)cc2)cc1`: 3.58%; for `Fc1ccc(CN2CCOCC2)cc1F`: -5.29%. For `CCOC(=O)N1CCc2c(sc(NC(=O)/C=C/c3cccc([N+](=O)[O-])c3)c2C#N)C1`, the inhibition is 33.5% (active). Consider `O=C(CN1C(=O)/C(=C/c2ccccc2)Sc2ccccc21)N1CCCC1`, for which the inhibition was -1.18%.

With `COC1CCN(c2ncn(-c3ccc(Nc4nccc(-c5cncc(N6CCOCC6)c5)n4)cc3)n2)CC1`, the inhibition was 51.5% (active). As for `Fc1ccc(CSc2nc(NCc3ccccc3)c3ccccc3n2)cc1`, the inhibition is -9.53%.
